Measured values from PubChem BioAssay (NCI).
About 79,000 compounds went through this panel and 15% of them were active in at least one assay; those are over-represented in the sample as a whole. Activity calls are given as the source filed them. No stated cut-off is given here; in the data, active means growth inhibition above about 70%; inactive means the rest.

Legend:
[1] = NCI Yeast Anticancer Drug Screen. Data for the rad52 strain (AID 147);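 further: 0% = growth of vehicle-treated control cultures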; conditions: S. cerevisiae rad52 mutant growth inhibition, stronger effect = higher value
Outline: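 Read-out: growth inhibition versus vehicle-treated controls. Cells were a DNA repair-deficient yeast strain treated with compounds.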

[2] = NCI Yeast Anticancer Drug Screen. Data for the wt1 strain (AID 149);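 further: 0% = growth of vehicle-treated wt1 cultures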; conditions: S. cerevisiae wt1 strain (SPY 50644) growth inhibition, stronger effect = higher value
Outline: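 Each compound is tested on wt1 yeast and the loss of growth versus vehicle gives the inhibition value.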

[3] = NCI Yeast Anticancer Drug Screen. Data for the rad50EPP+ strain (AID 151);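 further: 0% = growth of vehicle-treated control cultures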; conditions: S. cerevisiae rad50 mutant strain, stronger effect = higher value
Outline: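 Growth inhibition read against vehicle controls in rad50EPP+ yeast, a strain altered in DNA damage repair, after compound exposure.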

[4] = NCI Yeast Anticancer Drug Screen. Data for the mgt1 strain (AID 153); conditions: S. cerevisiae mgt1 mutant growth inhibition, stronger effect = higher value
Outline: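 mgt1 yeast grown with test compound; read-out is growth inhibition versus vehicle-treated cultures.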

[5] = NCI Yeast Anticancer Drug Screen. Data for the rad50 strain (AID 155);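 further: 0% = growth of vehicle-only cultures of the same strain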; conditions: S. cerevisiae rad50 strain growth inhibition, stronger effect = higher value
Outline: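 Vehicle-treated cultures provide the reference for the growth inhibition reported for compound-exposed, repair-deficient yeast.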

[6] = NCI Yeast Anticancer Drug Screen. Data for the mec2-1 strain (AID 157); conditions: S. cerevisiae mec2-1 strain, stronger effect = higher value
Outline: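 Yeast mec2-1 mutant treated with compound. Readout: growth inhibition vs vehicle controls.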

[7] = NCI Yeast Anticancer Drug Screen. Data for the rad14 strain (AID 159);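 further: 0% = growth of vehicle-treated control cultures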; conditions: S. cerevisiae rad14 strain growth inhibition, stronger effect = higher value
Outline: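 Inhibition of growth is reported for a repair-deficient yeast mutant following compound treatment, calculated relative to cultures that received vehicle.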

[8] = NCI Yeast Anticancer Drug Screen. Data for the sgs1 mgt1 strain (AID 161);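 further: 0% = growth of cultures given vehicle only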; conditions: S. cerevisiae sgs1 mgt1 strain, stronger effect = higher value
Outline: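 Mutant yeast exposed to compound; growth scored against vehicle-only wells.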

[9] = NCI Yeast Anticancer Drug Screen. Data for the CLN2oe strain (AID 163);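 further: 0% = growth of vehicle-only control cultures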; conditions: S. cerevisiae CLN2oe strain, stronger effect = higher value
Outline: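 Read-out: yeast growth inhibition, expressed relative to vehicle-only controls. The strain bears an engineered cell-cycle alteration.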

[10] = NCI Yeast Anticancer Drug Screen. Data for the cln2 rad14 strain (AID 165);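 further: 0% = growth equal to vehicle treated cultures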; conditions: S. cerevisiae cln2 rad14 strain, stronger effect = higher value
Outline: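 cln2 rad14 yeast strain; compound exposure; growth inhibition read vs vehicle controls.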

[11] = NCI Yeast Anticancer Drug Screen. Data for the bub3 strain (AID 167); conditions: S. cerevisiae bub3 mutant strain, stronger effect = higher value
Outline: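 Mutant yeast screening strain plus compound; vehicle-treated cultures serve as the 0% inhibition reference.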

[12] = NCI Yeast Anticancer Drug Screen. Data for the wt2 strain (AID 169); conditions: S. cerevisiae wt2 strain growth inhibition, stronger effect = higher value
Outline: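 Read-out: growth inhibition versus vehicle-treated control cultures after compound exposure of the yeast strain.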

[13] = NCI Yeast Anticancer Drug Screen. Data for the mlh1 strain (AID 171);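 further: 0% = growth of vehicle-treated control cultures of the same strain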; conditions: S. cerevisiae mlh1 strain growth inhibition, stronger effect = higher value
Outline: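 Read-out: growth inhibition versus vehicle controls. Strain: engineered yeast with a defined DNA repair or cell cycle defect, compound-treated.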

[14] = NCI Yeast Anticancer Drug Screen. Data for the sgs1 strain (AID 173);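 further: 0% = growth of vehicle-only control cultures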; conditions: S. cerevisiae sgs1 mutant, stronger effect = higher value
Outline: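 Read-out: yeast growth inhibition relative to vehicle controls, following compound exposure of a strain with a defined DNA repair/cell cycle alteration.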

[15] = NCI Yeast Anticancer Drug Screen. Data for the mlh1 rad18 strain (AID 175); conditions: S. cerevisiae mlh1 rad18 strain growth inhibition, stronger effect = higher value
Outline: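 Yeast w/ defined DNA-repair lesions; compound exposure; growth vs vehicle controls → % inhibition.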

[16] = NCI Yeast Anticancer Drug Screen. Data for the rad18 strain (AID 177); conditions: S. cerevisiae rad18 mutant growth inhibition, stronger effect = higher value
Outline: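 Readout: growth inhibition vs vehicle controls. Cells: genetically altered yeast strain, DNA repair defect.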

[17] = at 5.0 µM (retest, dose inferred, filed as 0.5)
[18] = at 50.0 µM (retest, dose inferred, filed as 5.0)

Measured: growth inhibition

CO[C@@]12[C@H](COC(N)=O)C3=C(C(=O)C(C)=C(N)C3=O)N1C[C@@H]1N[C@@H]12
inactive: [1]; at 1.2 µM 7% | [1]; at 3.7 µM 19% | [1]; at 11.0 µM 55% | [2]; at 1.2 µM 1% | [2]; at 3.7 µM 2% | [2]; at 11.0 µM 9% | [2]; at 33.0 µM 30% | [2]; at 100.0 µM 62% | [3]; at 1.2 µM -4% | [3]; at 3.7 µM 5% | [3]; at 11.0 µM 25% | [3]; at 33.0 µM 63% | [4]; at 1.2 µM -2% | [4]; at 3.7 µM 2% | [4]; at 11.0 µM 11% | [4]; at 33.0 µM 33% | [5]; at 1.2 µM 1% | [5]; at 3.7 µM 14% | [5]; [17] 23% | [5]; at 11.0 µM 38% | [5]; at 50.0 µM 65.3% | [6]; at 1.2 µM 1% | [6]; at 3.7 µM 13% | [6]; [17] 25% | [6]; at 11.0 µM 29% | [6]; at 50.0 µM 63.9% | [7]; at 1.2 µM 6% | [7]; at 3.7 µM 17% | [7]; at 11.0 µM 39% | [8]; [17] 22% | [8]; [18] 68% | [8]; at 50.0 µM 50.8% | [9]; at 1.2 µM -3% | [9]; at 3.7 µM 0% | [9]; at 11.0 µM 7% | [9]; at 33.0 µM 38% | [10]; [17] 7% | [10]; [18] 57% | [10]; at 50.0 µM 48.8% | [11]; at 1.2 µM 1% | [11]; at 3.7 µM 3% | [11]; [17] 29% | [11]; at 11.0 µM 7% | [11]; at 33.0 µM 26% | [11]; [18] 49% | [11]; at 50.0 µM 25.4% | [11]; at 100.0 µM 67% | [12]; at 1.2 µM -1% | [12]; at 3.7 µM 4% | [12]; at 11.0 µM 15% | [12]; at 33.0 µM 51% | [13]; at 1.2 µM 1% | [13]; at 3.7 µM 7% | [13]; at 11.0 µM 21% | [13]; at 33.0 µM 55% | [14]; at 1.2 µM 3% | [14]; at 3.7 µM 11% | [14]; at 11.0 µM 36% | [16]; at 1.2 µM 20% | [16]; at 3.7 µM 60%
active: [1]; at 33.0 µM 83% | [1]; at 100.0 µM 92% | [3]; at 100.0 µM 83% | [4]; at 100.0 µM 79% | [5]; at 33.0 µM 76% | [5]; [18] 72% | [5]; at 100.0 µM 91% | [6]; at 33.0 µM 74% | [6]; [18] 80% | [6]; at 100.0 µM 91% | [7]; at 33.0 µM 76% | [7]; at 100.0 µM 89% | [9]; at 100.0 µM 85% | [12]; at 100.0 µM 86% | [13]; at 100.0 µM 84% | [14]; at 33.0 µM 71% | [14]; at 100.0 µM 90% | [15]; [17] 72% | [15]; [18] 92% | [15]; at 50.0 µM 71.7% | [16]; at 11.0 µM 84% | [16]; at 33.0 µM 93% | [16]; at 100.0 µM 94%

S=C1SCN(CCc2ccccc2)CN1CCc1ccccc1
active: [3]; at 11.0 µM 85% | [3]; at 33.0 µM 92% | [3]; at 100.0 µM 81% | [6]; at 50.0 µM 71.8% | [8]; at 50.0 µM 76.2% | [11]; [18] 72% | [11]; at 50.0 µM 79.1% | [15]; [18] 80%
inactive: [1]; at 1.2 µM 12% | [1]; at 3.7 µM 21% | [1]; at 11.0 µM 46% | [1]; at 33.0 µM 63% | [1]; at 100.0 µM 46% | [2]; at 1.2 µM 16% | [2]; at 3.7 µM -1% | [2]; at 11.0 µM 46% | [2]; at 33.0 µM 45% | [2]; at 100.0 µM 10% | [3]; at 1.2 µM 26% | [3]; at 3.7 µM 51% | [4]; at 1.2 µM 1% | [4]; at 3.7 µM 0% | [4]; at 11.0 µM 35% | [4]; at 33.0 µM 42% | [4]; at 100.0 µM 26% | [5]; at 1.2 µM -12% | [5]; at 3.7 µM 5% | [5]; [17] 7% | [5]; at 11.0 µM 50% | [5]; at 33.0 µM 64% | [5]; [18] 38% | [5]; at 50.0 µM 55% | [5]; at 100.0 µM 52% | [6]; at 1.2 µM -3% | [6]; at 3.7 µM 1% | [6]; [17] 24% | [6]; at 11.0 µM 52% | [6]; at 33.0 µM 54% | [6]; [18] 55% | [6]; at 100.0 µM 38% | [7]; at 1.2 µM -20% | [7]; at 3.7 µM -4% | [7]; at 11.0 µM 2% | [7]; at 33.0 µM 34% | [7]; at 100.0 µM 16% | [8]; [17] 9% | [8]; [18] 48% | [9]; at 1.2 µM 3% | [9]; at 3.7 µM 10% | [9]; at 11.0 µM 25% | [9]; at 33.0 µM 45% | [9]; at 100.0 µM 17% | [10]; [17] 12% | [10]; [18] 12% | [10]; at 50.0 µM 22.1% | [11]; at 1.2 µM -2% | [11]; at 3.7 µM 3% | [11]; [17] -4% | [11]; at 11.0 µM 23% | [11]; at 33.0 µM 53% | [11]; at 100.0 µM 42% | [12]; at 1.2 µM 6% | [12]; at 3.7 µM 3% | [12]; at 11.0 µM 53% | [12]; at 33.0 µM 63% | [12]; at 100.0 µM 47% | [13]; at 1.2 µM -3% | [13]; at 3.7 µM -10% | [13]; at 11.0 µM 20% | [13]; at 33.0 µM 40% | [13]; at 100.0 µM 19% | [14]; at 1.2 µM -5% | [14]; at 3.7 µM 16% | [14]; at 11.0 µM 31% | [14]; at 33.0 µM 59% | [14]; at 100.0 µM 48% | [15]; [17] -9% | [15]; at 50.0 µM 58% | [16]; at 1.2 µM 15% | [16]; at 3.7 µM 25% | [16]; at 11.0 µM 47% | [16]; at 33.0 µM 65% | [16]; at 100.0 µM 39%
